# High-throughput results deposited in PubChem BioAssay by National Center for Advancing Translational Sciences (NCATS).
# This is a sample that favours compounds with a hit; in the whole collection about 0.78% have one here.
# miR-21 reporter: qHTS Assay for Modulators of miRNAs and/orActivators of miR-21; HeLa miR-21 FLuc reporter, luciferase, 48 h; Potency, µM (titrated, usually from 38.3 µM), hits mostly activators; 340,000 tested, under 10 active;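 note: miR-21 action dims this reporter so a rising signal means less miR-21 action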
#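 Using DMEM plus 10% FBS, HeLa miR-21-FLuc cells are incubated with test compounds (final up to about 40uM) for 48 hours; firefly luciferase signal is then imaged following reagent-mediated lysis.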
# IL-2 act: qHTS of IL-2 Activators. AID 652025, 2013. activation, % (series mostly up to about 46 µM). actives 0.065% (n = 360,000). IL-2 activation reporter assay, cell-based qHTS; stimulated with anti-CD3/CD4/CD28 beads; in transgenic mouse T cells; in the data active = activation above about 50%; inconclusive = mostly about 30% to 49%
#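 Quantitative HTS in unstimulated transgenic mouse T cells, with memory T cells as non-tolerant control and PMA/ionomycin as tolerance-bypass control. Compound pretreatment lasted 60 minutes before 18 h bead stimulation; EGFP/DsRed fluorescence read.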
# RXFP1 agonist: qHTS Assay for Agonists of the Relaxin Receptor RXFP1; actives 0.3% (n = 370,000); AID 2676, 2010; HEK293T-RXFP1 cAMP TR-FRET, 30 min; response scale: percent of porcine relaxin response, buffer zero; Relaxin receptor 1 (Homo sapiens), Q9HBX9; Potency, µM (titrated, usually from 57.5 µM), usual class: activators; note: nearly all actives have a fitted effect of over 60% in size
# Target sequence (Q9HBX9 whole entry, looked up): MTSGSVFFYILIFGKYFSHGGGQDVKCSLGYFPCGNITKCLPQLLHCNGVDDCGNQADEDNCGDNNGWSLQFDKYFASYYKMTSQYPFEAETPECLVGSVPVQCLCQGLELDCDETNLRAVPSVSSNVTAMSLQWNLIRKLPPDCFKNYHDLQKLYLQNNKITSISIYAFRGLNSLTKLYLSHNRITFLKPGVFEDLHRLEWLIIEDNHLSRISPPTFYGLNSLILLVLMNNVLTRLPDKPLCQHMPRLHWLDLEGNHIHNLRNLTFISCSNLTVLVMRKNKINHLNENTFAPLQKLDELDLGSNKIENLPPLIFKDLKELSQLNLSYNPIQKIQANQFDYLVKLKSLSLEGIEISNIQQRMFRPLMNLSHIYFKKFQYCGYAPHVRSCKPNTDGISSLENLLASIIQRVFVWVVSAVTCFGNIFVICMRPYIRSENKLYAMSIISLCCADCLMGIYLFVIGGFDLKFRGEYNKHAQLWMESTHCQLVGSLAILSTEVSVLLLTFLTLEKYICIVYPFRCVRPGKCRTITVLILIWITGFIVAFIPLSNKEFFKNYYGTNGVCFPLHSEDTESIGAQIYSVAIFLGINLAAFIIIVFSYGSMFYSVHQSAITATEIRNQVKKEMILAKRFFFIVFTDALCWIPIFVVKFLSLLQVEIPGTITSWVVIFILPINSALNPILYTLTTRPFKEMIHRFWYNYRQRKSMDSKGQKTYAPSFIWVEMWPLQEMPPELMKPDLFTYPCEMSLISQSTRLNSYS
#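 cAMP rise read by TR-FRET after 30 min, 37C compound exposure (up to 58 uM) in RXFP1-transfected HEK293 cells with Ro 20174 present. EC50 from Hill-equation fits, with 29 nM porcine relaxin as 100% and buffer as basal.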
# TCR act: Activators of T cell receptors: qHTS campaign; AID 504894, 2011; 330,000 tested, under 10 active; primary human leukocytes, anti-CD3, IL-2 HTRF, 48 h; Potency, µM (series often up to 9.22 µM), usual class: activators
#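 TCR engagement came from a-CD3 beads alone, with compounds added to primary human leukocytes for 48 hr. Secreted IL-2 bridged europium cryptate- and d2-labelled anti-IL-2 antibodies, giving FRET emission at 665nm after 320nm excitation.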
# PINK1 expr mod: A Quantitative High throughput Screen to Identify Chemical Modulators of PINK1 Expression; PINK1 immunofluorescence, high-content cytometry, 24 h; actives 0.2% (n = 410,000); Potency, µM (doses to about 76.6 µM), usual class: activators; active = well fitted activation curve with a large enough effect; inconclusive = small, poorly fitted or top-dose-only effect; cell line not stated here; note: nearly all actives have a fitted effect of over 65% in size
#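 Fluorescence from anti-PINK1 antibody, together with nuclear and cell stains, was scanned on a laser-scanning cytometer. Before staining, stable-line cells were incubated 24 hours with compounds at 5 concentrations; primary antibody 12 h at 10 degrees C.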
# RXFP1 antag: qHTS Assay for Antagonists of the Relaxin Receptor RXFP1; Relaxin receptor 1 (Homo sapiens), Q9HBX9; HEK293-RXFP1, relaxin-stimulated cAMP HTRF, 30 min; stronger effect = lower value; activity change, negative = inhibition, % at 57.5 µM; actives 0.59% (n = 350,000); AID 1259400, 2018;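 active = activity change of -60% or lower, but not beyond a set lower limit; inconclusive = change between -60% and -40%, or beyond the set limit; inactive = change above -40%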
# A number is an active result; 0 = inactive; ? = inconclusive; - = no result given. Unless noted, calls come from the whole dose curve; as a rule, active = well fitted curve in the direction sought with a large enough effect; inconclusive = small, poorly fitted or top-dose-only effect, or another doubt; inactive = no such curve, though single readings can be large; an effect the other way counts as inactive or inconclusive.
SMILES,miR-21 reporter,IL-2 act,RXFP1 agonist,TCR act,PINK1 expr mod,RXFP1 antag
CCN=C1S/C(=C\c2cn(CC)c3ccccc23)C(=O)N1CC,0,0,0,0,0,0
CCC1CN(CCNC(=O)c2cscn2)Cc2cc(OC)ccc2O1 (stereo not given),-,-,-,-,0,-
Cc1ccc(C(=O)N(Cc2ccc(N(C)C)cc2)Cc2ccco2)cc1,0,-,0,-,0,0
COc1cc(=O)n2c(c1C(=O)NCc1ccco1)CCN(C(=O)c1ccccc1-c1ncc[nH]1)CC2,-,-,-,-,0,-
COC(=O)[C@]1(C)CCC[C@@]2(C)C3CC[C@@]4(C)C[C@]3(CCC21)CC(=O)N4 (stereo not given in full),-,0,0,0,0,-
COc1ccc2c(c1)OC(C)CN(CCNC(=O)c1cc3cc(F)ccc3[nH]1)C2 (stereo not given),-,-,-,-,0,-
COc1ccc(-c2nc3n(n2)C(c2cccnc2)C(C(N)=O)=C(C)N3)cc1 (stereo not given),0,0,0,0,0,0
Cc1ccc(-n2cccc2/C=C2/C(=N)N3C(=NC2=O)SN=C3S(C)(=O)=O)cc1Cl,0,0,0,0,0,0
CCOc1ccc(C(=O)N(Cc2ccc(C(C)C)cc2)Cc2ccco2)cc1,0,-,0,-,0,-79
Cc1cc(C)n(C(=O)/C(C#N)=N/Nc2cc(Cl)cc(Cl)c2)n1,?,0,0,0,25µM,0
C=C(C)c1ccc(C(C)(C)NC(=O)N(Cc2ccccc2)Cc2ccco2)cc1,0,0,0,-,11µM,0
CSCCC(NS(=O)(=O)c1ccc2c(c1)c(=O)n(C)c(=O)n2C)C(=O)NC1CCN(Cc2ccccc2)CC1 (stereo not given),0,0,18µM,0,0,0
Cc1ccsc1CN(Cc1ccco1)C(=O)c1ccc(Cl)cc1,0,-,0,-,0,-74
Fc1ccc(C(c2ccc(F)cc2)N2CCN(C/C=C/c3ccccc3)CC2)cc1,?,0,0,0,?,-64
COCc1c(C(=O)NC2CCOC(C)(C)C2)cnn1-c1nccc(-c2cccs2)n1 (stereo not given),-,-,-,-,0,-
Cc1ccc(NC(=O)c2cc(C(=O)c3cc(Cl)ccc3O)cn(-c3ccc(C)cc3)c2=O)cc1,0,0,0,0,35µM,0
CC1=NNC(=O)/C1=C\c1cn(-c2ccccc2)nc1-c1ccccc1,?,0,0,0,0,-73
CCc1ccc(CN(Cc2ccco2)C(=O)c2ccc(C)cc2)cc1,0,-,0,-,0,-68
CC(=O)N(Cc1ccc2c(c1)OCO2)Cc1cc2ccc(C)cc2nc1-c1cccc(C)c1,-,-,-,-,0,-
CC1=C(C(N)=O)C(c2cccc(C)c2)n2nc(-c3ccc(Cl)cc3)nc2N1 (stereo not given),0,-,0,-,0,-62
Cc1cc(C)cc(N=Cc2[nH]c3ccc(Br)c(Cl)c3c2O)c1,0,54,0,0,?,0
COc1cc2nc(N(C)C)c(CNCc3nonc3C)cc2c(OC)c1OC,-,-,-,-,0,-
CN(C(=O)c1cnn(-c2ncc3c(n2)-c2ccccc2CCC3)c1C1CC1)C1CCOC1 (stereo not given),-,-,-,-,0,-
C[C@@H]1CN(Cc2ccc3c(c2)CN(Cc2cn[nH]c2-c2ccccc2)CCO3)C[C@H](C)O1,-,-,-,-,0,-
CCc1ccc(Cc2cnc(NC(=O)C3=NCCN3)s2)cc1,0,0,0,0,0,-116
SMILES,miR-21 reporter,IL-2 act,RXFP1 agonist,TCR act,PINK1 expr mod,RXFP1 antag
COC(=O)c1cccc(C(=O)NCc2nc(-c3cccc(NC(=O)c4ccoc4C)c3)oc2C)c1,-,-,-,-,0,-
COC(=O)c1cccc(S(=O)(=O)N(Cc2ccco2)Cc2cc3ccc(OC)cc3[nH]c2=O)c1,0,0,0,-,14µM,0
CCOP1(=O)OCC2OC(n3cnc4c(N)ncnc43)C(O)C2O1 (stereo not given),0,0,10µM,0,0,0
Cc1c(C(=O)N2CCN(C(C)C)CC2)sc2ncnc(NCc3ccco3)c12,-,-,-,-,0,-
CC1=CC(=C(c2ccc(N)cc2)c2ccc(N)cc2)C=CC1=N,-,-,-,-,16µM,-
Cc1cc(Br)c2[nH]cc(CCNC(=O)c3ccco3)c2c1,0,0,0,0,0,-88
CN1CCCCC1C(=O)N1CCC(Oc2cccc(CN3CCN(c4ccccn4)CC3)c2)CC1 (stereo not given),-,-,-,-,0,-
O=c1cc(C(F)(F)F)[nH]c2ccc(OC(F)(F)F)cc12,?,0,0,0,35µM,0
CCn1cc(C=C2C(=O)c3ccccc3C2=O)c2ccccc21,0,108,0,0,0,0
O=C(Nc1nc(=O)c2ccccc2s1)c1ccc(Cl)cc1,0,0,32µM,0,0,0
CCCOc1ccc(C(=O)N(Cc2ccc(Cl)cc2)Cc2ccco2)cc1,0,-,0,-,0,0
CCC(=O)Oc1ccc(C/C(=N\O)c2ccc(O)cc2O)o1,0,0,0,-,?,-60
O=c1c2ccccc2sn1-c1cc(S(=O)(=O)N2CCOCC2)ccc1N1CCCC1,0,0,0,0,0,-62
O=c1c2ccccc2sn1-c1cc(S(=O)(=O)N2CCOCC2)ccc1N1CCCCC1,-,-,-,-,0,-
Cc1ccc(C(=O)N(Cc2ccco2)Cc2sccc2C)cc1,0,-,0,-,0,-98
Cc1cccc(C)c1-n1cccc1/C=C1/C(=N)N2C(=NC1=O)SN=C2S(C)(=O)=O,0,0,0,0,0,-108
O=c1cc(C(F)(F)F)[nH]c2c(C(F)(F)F)cccc12,0,0,0,0,?,-
CCOC(=O)c1ccc(CC(=O)c2ccc(O)cc2O)o1,0,0,0,0,0,0
O=C(Nc1cc(C(=O)N2CCN(CCO)CC2)c2c(c1)ncn2C1CCCC1)c1ccccc1,-,-,-,-,0,-
COc1ccc(CCN2C(=S)N(C)C(=O)C2CC(=O)Nc2ccc(OC)cc2)cc1 (stereo not given),0,0,0,0,0,-63
O=C(Nc1nc2ccsc2c(=O)s1)c1ccc(Cl)cc1,0,0,13µM,0,0,0
C=C1C(=O)C23CCC4C(C)(C(=O)OC)CCCC4(C)C2CCC1(O)C3 (stereo not given),-,0,-,0,0,-92
Cc1ccc(CN(Cc2ccco2)C(=O)c2ccco2)cc1,0,0,0,0,0,0
C[C@@H]1C[C@@H](CC(=O)NCC2Cc3cccc(-c4ccncc4)c3O2)NC(=S)N1 (stereo not given in full),-,-,-,-,0,-
